Only some compounds are listed: those with a hit (about 6.7% of all), similar ones and a draw of the others.
KB-V1 MDR tox: qHTS assay for MDR1-selective chemotherapeutics: Primary screen using the drug-selected MDR subline cells KB-V1; KB-V1 MDR cells viability, CellTiter-Glo, 72 h; Potency, µM (series often up to 46.1 µM), hits mostly cytotoxic; actives 3.4% (n = 400,000); AID 1347076, 2019; note: nearly all actives have a fitted effect of over 60% in size
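Compound-treated KB-V1 multidrug-resistant cells, 72 h, 37 degrees C; viability by CellTiter-Glo. Fitted qHTS curves give the values.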
KB-3-1 tox: qHTS assay for MDR1-selective chemotherapeutics: Primary screen using the parental adenocarcinoma cell KB-3-1 | Potency, µM (top dose mostly 46.1 µM), most hits filed as cytotoxic | actives 1.4% (n = 400,000) | KB-3-1 viability, CellTiter-Glo ATP luminescence, 72 h | AID 1347075, 2019; note: nearly all actives have a fitted effect of over 60% in size
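72 h, 37 °C compound treatment of KB-3-1 parental cells; CellTiter-Glo added, 10 min, luminescence read. Data corrected against DMSO-only plates and normalized before curve fitting.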
PINK1 expr mod: A Quantitative High throughput Screen to Identify Chemical Modulators of PINK1 Expression; PINK1 immunofluorescence, high-content cytometry, 24 h; Potency, µM (titrated, usually from 76.6 µM), most hits filed as activators; actives 0.2% (n = 410,000); AID 624263, 2012; active = well fitted activation curve with a large enough effect; inconclusive = small, poorly fitted or top-dose-only effect; cell line not stated here; note: nearly all actives have a fitted effect of over 65% in size
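Stable cell line treated 24 h with compounds at 5 concentrations (CCCP controls), then fixed and immunostained for PINK1 plus nuclear and cell stains; PINK1 immunofluorescence quantified by laser-scanning microplate cytometry.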
SW480 rerep: A quantitative high throughput screen for small molecules that induce DNA re-replication in SW480 colon adenocarcinoma cells | SW480 DNA re-replication, Hoechst DNA content imaging, 48 h | Potency, µM (series often up to 46.1 µM), usual class: activators | actives 1.8% (n = 340,000) | AID 624297, 2012; note: nearly all actives have a fitted effect of over 55% in size
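Image-based DNA-content assay: after two days of treatment, nuclei were labelled with the DNA dye Hoechst and imaged, and hits were compounds raising the count of nuclei showing high fluorescence intensity.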
MCF10A rerep: A quantitative high throughput screen for small molecules that induce DNA re-replication in MCF 10a normal breast cells; MCF 10A DNA re-replication, Hoechst nuclear intensity, 48 h; Potency, µM (top dose mostly 46.1 µM), hits mostly activators; actives 2.9% (n = 350,000); AID 624296, 2012; note: nearly all actives have a fitted effect of over 50% in size
Numbers stand for hits; 0 = inactive; ? = inconclusive; - = not tested or not shown; ! = a repeat was not active. Unless noted, calls come from the whole dose curve; as a rule, active = well fitted curve in the direction sought with a large enough effect; inconclusive = small, poorly fitted or top-dose-only effect, or another doubt; inactive = no such curve, though single readings can be large; an effect the other way counts as inactive or inconclusive.

SMILES	KB-V1 MDR tox	KB-3-1 tox	PINK1 expr mod	SW480 rerep	MCF10A rerep
CCOC(=O)c1c(SCC(=O)Nc2nccs2)nc(C)c(C)c1C	-	-	0	0	16µM
COc1ccccc1C(=O)NC(=S)NNC(=O)c1sc2ccccc2c1Cl	0	0	0	0	5.2µM
CCc1ccc2c(c1)NC(c1cccnc1)=NC(c1ccc(C(C)(C)C)cc1)=N2	?	0	0	-	-
O=S(=O)(c1ccc(Br)cc1)N1CCN(c2cc(-c3ccccc3)nc3ncnn23)CC1	13µM	?	0	0	0
CCCCn1c(=O)[nH]c(=O)c2c1nc(-c1ccccn1)n2CC	?	0	0	0	0
COc1cnc(-c2ccccn2)nc1Oc1ccc(Cl)cc1	?	0	0	10µM	?
COc1ccc(OCc2cc(C(=O)NC(C)c3cnn(C)c3)no2)c(Cl)c1 (configuration not stated)	0	0	0	0	0
CN1CCN(CCCNC(=O)CCCOc2cc(=O)n(C)c3ccccc23)CC1	0	0	0	0	0
COc1ccc(S(=O)(=O)N2CCN(c3cc(-c4ccccc4)nc4ncnn34)CC2)cc1	23.1µM	?	0	0	0
Cc1ccc(C(c2nnnn2C(C)(C)C)N(Cc2ccco2)Cc2cccs2)cc1 (configuration not stated)	?	16.4µM	0	0	0
CSCC[C@H](NC(=O)c1cccc(S(=O)(=O)N2CCCCCC2)c1)c1nc2ccccc2[nH]1	0	?	0	?	0
CN(C(=O)COC(=O)c1cc(S(=O)(=O)N2CCOCC2)ccc1F)C1CCS(=O)(=O)C1 (configuration not stated)	0	0	?	0	0
C/C(=N\NC(=O)c1cc(-c2cccnc2)nc2ccccc12)c1ccccc1O	6.51µM	0	0	0	?
COc1cccc(N(CC(=O)Nc2ccc3c(c2)OCO3)S(=O)(=O)c2ccccc2)c1	16.4µM	0	0	0	0
O=C1C(=O)N(CNc2cccnc2)c2ccccc21	0	0	0	0	0
C=CCn1c(C)cc(C(=O)CSc2nnc(NCc3ccccc3)s2)c1C	10.3µM	13µM	0	?	3.66µM
O=C(COc1ccc2c(c1)OCO2)Nc1nccs1	?	?	0	0	0
COc1ccc(NC(=O)Cn2ccn(-c3ccccc3)c(=O)c2=O)cc1	-	-	0	-	-
COc1ccccc1CN1C(=O)[C@@H]2Cc3c([nH]c4ccccc34)C(C)(C)N2C1=O	20.6µM	?	0	0	0
CCCNC(=O)c1cc(Cl)c(NC(=O)C2=CSCCO2)cc1OC	0	?	0	0	0
CCOc1cc(N2CCOCC2)c(OCC)cc1NC(=O)c1cccc(S(=O)(=O)N2CCOCC2)c1	15µM	0	0	0	0
CCC(Sc1nc2nccnc2c(=O)n1Cc1ccc(Cl)cc1)C(=O)NC1CCCCC1 (configuration not stated)	-	-	0	-	-
COc1ccc(NC(=O)c2cc([N+](=O)[O-])ccc2O)cc1	?	18µM	28µM	0	?
O=C(NNC(=S)Nc1ccccc1)c1cc(-c2cccnc2)nc2ccccc12	0	0	0	0	0
CCC(=O)N/C(N)=N/c1nc(C)c2cc(OC)ccc2n1	0	?	3.5µM	?	0
SMILES	KB-V1 MDR tox	KB-3-1 tox	PINK1 expr mod	SW480 rerep	MCF10A rerep
COc1ccc(Cn2c(CNC(=O)Cc3ccc(OC)c(OC)c3)nc3cccnc32)cc1	-	-	0	-	-
COc1ccc(NS(=O)(=O)c2cccc(NC(=O)CCC(=O)c3ccc(Cl)cc3)c2)cc1	18.4µM	0	0	0	?
CCOC(=O)N1CCN(C(=O)c2ccc(CS(=O)c3cccc(C)c3)o2)CC1 (configuration not stated)	0	0	0	-	-
CS(=O)(=O)N1CCCC(C(=O)N2CCc3ccccc3C2)C1 (configuration not stated)	0	0	0	10µM	2.9µM
O=S(=O)(NCc1nnc2n1CCN(Cc1ccccc1Cl)CC2)c1ccccc1	-	-	0	-	-
O=C(N/N=C/c1c[nH]c2ccccc12)c1ccc2c(c1)OCCO2	?	0	0	?	16.4µM
CCOc1ccccc1NC(=O)CSc1nnc(N)s1	0	0	0	-	-
Cn1c(CN2CCCCC2)nc2cc(NC(=O)c3cccc(Br)c3)ccc21	?	18µM!	0	0	?
CC1(C(=O)NCc2ccccc2)CSCC(=O)N1Cc1ccco1 (configuration not stated)	0	0	-	-	-
Cc1ccc(OCCN2CCCC2)cc1	0	0	0	15µM	?
Cc1ccc2sc3ccc(NC(=O)c4ccccc4Cl)cc3c(=O)c2c1	?	?	0	13µM	?
COc1ccccc1N(C)S(=O)(=O)c1ccc(C(=O)N(C)Cc2ccc(Cl)s2)cc1	-	-	0	0	26µM
Cc1c(C(=O)C(=O)N2c3ccc(F)cc3CCC2C)c2ccccc2n1C (configuration not stated)	2.91µM	2.91µM	0	7.31µM	2.59µM
CCN1C(=O)C(=Cc2cccc(OC)c2Oc2ccc([N+](=O)[O-])cc2[N+](=O)[O-])SC1=S	?	23µM	0	4.6µM	?
COc1cc(C(O)c2nc(-c3ccc(N(C)C)cc3)cs2)ccc1F (configuration not stated)	?	0	0	-	-
COc1cccc(C(=O)N2c3cc(C)ccc3OCC2C(C)(C)C)c1 (configuration not stated)	0	0	0	0	0
Cc1ccc2c(c1)C(c1ccccc1)N(C(=O)COc1ccc(Cl)cc1Cl)CC(=O)N2 (configuration not stated)	?	?	0	-	-
CCCCCOc1ccc(NC(=O)Cc2csc(C)n2)cc1	-	-	0	-	-
COc1cccc(O)c1CN1CCC(C(=O)Nc2ccc(Oc3cccnc3)cc2)CC1	-	-	0	0	0
CC1CCN(CCc2nc3cc(NC(=O)COc4ccc([N+](=O)[O-])cc4)ccc3n2C)CC1	0	?	0	21µM	?
COc1cc(OC)cc(C(=O)N2CCN(C(=O)c3ccc(OC)c(OC)c3)CC2)c1	0	0	0	0	0
Nc1nc2ccccc2n1/N=C/c1ccc2c(c1)OCO2	?	0	0	20.6µM	0
O=c1[nH]c(CSc2nnc(Nc3ccccc3)s2)nc2ccccc12	0	0	0	16.4µM	0
Cc1cc(=O)oc2cc(OCC(=O)NCCc3c[nH]c4ccc(F)cc34)ccc12	?	0	0	13µM	0
N#C/C(=C/c1ccc(N2CCCCCC2)o1)c1ccc(Cl)cc1	0	0	7.9µM	13µM	2.9µM
COc1ccc(CCNC(=O)CSc2nnc(-c3cccc(C)c3)o2)cc1OC	?	0	-	0	0
